Rab9 promoter act: qHTS Assay for Rab9 Promoter Activators; 320,000 tested, 2.8% active; Potency, µM (titrated, usually from 9.22 µM), inactives show top-dose activation, negative = inhibition, hits mostly activators; Huh7 Rab9 promoter-luciferase reporter, luminescence, 24 h; note: % of control where 0% means no effect; nearly all actives have a fitted effect of over 60% in size
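Huh7 reporter line, Rab9 promoter upstream of luciferase. Compound exposure 24 h at 37 °C in reduced-serum medium with 10% FBS. Read-out: luminescence.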
ELG1 genotox: qHTS screen for small molecules that induce genotoxicity in human embryonic kidney (HEK293T) cells expressing luciferase-tagged ELG1 | HEK293T ELG1-luciferase reporter, luminescence, 16 h | Potency, µM (highest dose often 46 µM), inactives show top-dose activity change, positive = activation, usual class: activators | 330,000 tested, 1.3% active; note: % of control where 0% means no effect; nearly all actives have a fitted effect of over 60% in size
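Cells (2,000/well) expressing the ELG1-luciferase fusion are dosed by pin tool and kept 16 hr at 37 °C, 5% CO2. Signal comes from ONE-Glo luciferase reagent after 30 min at room temperature.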
SMN2 splice up: qHTS Assay for Enhancers of SMN2 Splice Variant Expression | Potency, µM (top dose mostly 46.1 µM), for the others: at the top dose activity change, positive = activation, hits mostly activators | 210,000 tested, 2.8% active | AID 1458, 2008 | HEK293 SMN2-luciferase splicing reporter, luminescence, 30-36 h; note: % of control where 0% means no effect; nearly all actives have a fitted effect of over 55% in size
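HEK293 cells carry an SMN2 […]–luciferase reporter in which exon 7 inclusion puts luciferase in frame. Cells were plated 10-12 h before compound addition, then incubated 30-36 h at 37C. ONE-Glo luminescence was read; sodium butyrate at 4.5 mM final served as control.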
NPC1 prom act: qHTS Assay for NPC1 Promoter Activators | AID 485313, 2010 | Potency, µM (titrated, usually from 9.22 µM), for inactives: at the highest dose activation, usual class: activators | 320,000 tested, 2.4% active | Huh7 NPC1 promoter luciferase reporter, 24 h; note: % of control where 0% means no effect; nearly all actives have a fitted effect of over 60% in size
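Luminescence from an NPC1 promoter-driven luciferase reporter in stably transfected Huh7 cells was measured after 24 h compound treatment at 37 °C, followed by 10 min ambient incubation with luciferase detection reagent.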
FLuc counter: qHTS profiling assay for firefly luciferase inhibitor/activator using purifed enzyme and Km concentrations of substrates (counterscreen for miR-21 project); AID 588342, 2011; purified FLuc, Km substrates, luminescence inhibition; 360,000 tested, 6.9% active; Potency, µM (highest dose often 57.5 µM), without a hit: at the top dose activity change, negative = inhibition, usual class: inhibitors; Luciferin 4-monooxygenase (Photinus pyralis), P08659;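 note: plate controls were vehicle for no effect and reference inhibitor for full effect; nearly all actives have a fitted effect of over 55% in size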
Target sequence (P08659 whole entry, looked up): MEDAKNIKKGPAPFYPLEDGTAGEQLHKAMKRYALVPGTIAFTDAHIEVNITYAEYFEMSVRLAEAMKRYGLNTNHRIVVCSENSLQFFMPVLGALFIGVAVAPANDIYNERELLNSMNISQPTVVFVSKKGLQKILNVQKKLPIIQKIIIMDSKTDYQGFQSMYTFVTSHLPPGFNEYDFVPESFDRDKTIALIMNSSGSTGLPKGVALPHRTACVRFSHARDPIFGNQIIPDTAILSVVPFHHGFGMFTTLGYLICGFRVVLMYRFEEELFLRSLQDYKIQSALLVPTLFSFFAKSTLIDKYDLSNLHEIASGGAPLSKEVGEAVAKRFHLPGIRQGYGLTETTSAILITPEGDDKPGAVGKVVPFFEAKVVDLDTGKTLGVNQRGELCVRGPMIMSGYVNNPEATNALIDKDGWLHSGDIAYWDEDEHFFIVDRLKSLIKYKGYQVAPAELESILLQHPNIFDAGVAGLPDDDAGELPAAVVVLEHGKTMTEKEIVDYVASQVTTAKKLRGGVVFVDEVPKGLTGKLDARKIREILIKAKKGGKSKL
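Biochemical qHTS of compounds, final roughly 60 µM downward over six points, against 10 nM purified firefly luciferase using Km concentrations of substrates (10 uM D-luciferin, 10 uM ATP) in Tris acetate pH 7.5 buffer; luminescence output.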
ELG1 DNA repair: qHTS screen for small molecules that inhibit ELG1-dependent DNA repair in human embryonic kidney (HEK293T) cells expressing luciferase-tagged ELG1; HEK293T ELG1-luciferase reporter, luminescence, 16 h; DNA damage induced by 5-fluorouridine; Potency, µM (series often up to 46.1 µM), for inactives: at the top dose activity change, negative = inhibition, most hits filed as inhibitors; 330,000 tested, 2.3% active; AID 504467, 2011; note: % is set by controls: 0 for no effect and ±100 for the full control effect; nearly all actives have a fitted effect of over 55% in size
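Step one: seed 2,000 cells per well. Step two: pin-transfer compound or DMSO alongside 5-fluorouridine. Step three: incubate 16 hr, 37 °C, 5% CO2. Step four: add ONE-Glo, wait 30 min, read luminescence.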
* = called active by the depositor; ? = inconclusive; / = not tested or not shown; [ ] = another dose, or the depositor's remark. Hits are enriched below; roughly 9.4% of the tested compounds scored in any of these assays. Calls come from the whole dose curve; as a rule, active = well fitted curve in the direction sought with a large enough effect; inconclusive = small, poorly fitted or top-dose-only effect, or another doubt; inactive = no such curve, though single readings can be large; an effect the other way counts as inactive or inconclusive. Potency is the fitted concentration of half-maximal effect.

SMILES | Rab9 promoter act | ELG1 genotox | SMN2 splice up | NPC1 prom act | FLuc counter | ELG1 DNA repair
Cc1ccc(N2CCN(/N=C/c3ccncc3)CC2)cc1 | -18.3% | -4.5% | -31.8% | -13.1% | -3.9% | 18.3µM*
CC(=O)Nc1ccc(S(=O)(=O)Nc2nc3cc4c(cc3nc2Cl)OCCO4)cc1 | -4.3% | 1.6% | / | 0.3% | 19µM* | 0.4%
CC(C)c1c(C(=O)N/N=C/c2cccs2)nnn1-c1nonc1N | 3.0% | 0.1% | / | 8.5% | 16.9µM* | 2.4%
CC(C)c1ccc(Nc2nnc(SC3CCOC3=O)s2)cc1 (configuration not stated) | 0.1% | -0.8% | 5.5% | -0.4% | 7.57µM* | ?
O=c1cc(-c2ccccc2)nc2nc(-c3ccccc3)[nH]n12 | ? | 18.4µM* | 17.8µM* | ? | 10.7µM* | ?
Cc1nn(C)cc1C(C)NC(=O)c1cc(COc2ccc(F)c(F)c2)on1 (configuration not stated) | 0.2% | 0.1% | / | 7.8% | -1.3% | 20.4%
O=C(NC(=S)Nc1ccc2cn[nH]c2c1)c1ccccc1 | 4.47µM* | 2.9% | 17.8µM* | 3.55µM* | 19µM* | ?
COc1cc(OC)c(Nc2cc(C)nc3ncnn23)cc1Cl | / | / | 17.9% | / | -0.6% | /
Cc1c(C(=O)Nc2ccc(F)cc2)oc2ccc(S(=O)(=O)N3CCCCCC3)cc12 | / | / | / | / | -8.1% | /
COCCN(C(=O)CSc1n[nH]c(-c2ccc(OC)cc2)n1)c1c(N)n(Cc2ccccc2)c(=O)[nH]c1=O | -7.9% | 3.2% | / | -0.6% | ? | 17.4%
CCOc1cc(CNC(=O)c2ccc(Cn3c(=O)c4cccn4c4cccnc43)cc2)ccc1OC | / | / | / | / | -8.6% | /
CCOc1ccccc1C(=O)NCc1ccc2c(c1)CCN2C(C)=O | / | / | / | / | 1.2% | /
O=[N+]([O-])c1ccc(/C=N/Nc2nc(N3CCCCCC3)nc(N3CCCCCC3)n2)o1 | -5.1% | -10.3% | -33.7% | -2.5% | -0.9% | 23.1µM*
COc1ccc(OC)c2sc(NC(=O)c3ccc(Br)s3)nc12 | -7.2% | 0.2% | 15.6% | 1.4% | 1.3% | 13.8%
CCOC(=O)N1CCN(C(=O)c2ccc3c(=O)n(Cc4ccc(OC)cc4)c(=S)[nH]c3c2)CC1 | -3.9% | -9.6% | -51.4% | -6.5% | 3.1% | 13µM*
Cc1ccc(C(=O)COC(=O)c2cccc(NC(=O)c3ccc([N+](=O)[O-])cc3[N+](=O)[O-])c2)cc1 | 1.41µM* | ? | ? | 0.398µM* | 0.107µM* | ?
Cn1ccc2c(OCC(=O)NCc3ccccc3Cl)cccc2c1=O | / | / | / | / | 2.6% | /
CCOc1cc2[nH]c(=O)n(CCC(=O)N3CCN(c4cccc(Cl)c4)CC3)c(=O)c2cc1OCC | / | / | / | / | -2.3% | /
O=C(O)/C(Cc1ccc([N+](=O)[O-])cc1)=N/O | / | / | -4.8%[9.22 µM] | / | / | /
O=C(N/N=C/c1ccc2c(c1)OCO2)c1cc(-c2ccccc2Cl)nc2ccccc12 | -1.9% | -0.1% | -13.5% | -1.7% | ? | ?
O=C(Nc1ccc2c(c1)CCC2)Nc1ccccc1Cl | 1.78µM* | 2.31µM* | / | 1.41µM* | 1.51µM* | ?
Cc1cccc(NC2=CC(c3cccc(Br)c3)N(c3cccc(C)c3)C2=O)c1 (configuration not stated) | / | / | 12.3% | / | -0.1% | /
CCOC(=O)c1ccccc1NC(=O)c1cn(CC)c2nc(C)ccc2c1=O | 0.794µM* | ? | -42.0% | 1µM* | 3.38µM* | ?
CCC(CC)c1nnc(NC(=O)c2ccc3ccccc3n2)s1 | ? | ? | 12.6µM* | ? | 5.36µM* | ?
O=C(O)CCCCCn1c(SCc2cc(=O)n3cc(Cl)ccc3n2)nc2ccsc2c1=O | -3.8% | 4.0% | -22.2% | -1.1% | 4.5% | -2.3%
SMILES | Rab9 promoter act | ELG1 genotox | SMN2 splice up | NPC1 prom act | FLuc counter | ELG1 DNA repair
Cc1ccc2oc3c(c(=O)c2c1)C(c1ccc(F)cc1)N(Cc1ccc2c(c1)OCO2)C3=O (configuration not stated) | / | / | -4.0% | / | 0.3% | /
COc1ccc(/C=C/C(=O)NC(=S)N2CCN(c3ccccn3)CC2)cc1 | 0.0% | 10.3% | / | 5.9% | 13.5µM* | ?
CCS(=O)(=O)N1CCC(C(=O)Oc2ccc(Cl)cc2)CC1 | -1.9% | 2.0% | / | -3.2% | 0.3% | -11.2%
O=C(O)Cn1cc(/C=N/NC(=O)c2cc3cc(Br)ccc3o2)c2ccccc21 | 0.7% | 1.0% | / | 0.6% | 12µM* | 0.5%
O=C(COCc1cc(-c2ccco2)on1)Nc1cccc(O)c1 | / | / | / | / | -9.5% | /
CCc1nn(CC(=O)NCCCN(C)Cc2ccccc2)c(=O)c2cc3sc(C)cc3n12 | -0.3% | 2.3% | / | 0.8% | 0.0% | 18.0%
Cn1ncc(Cl)c1C(=O)NC(=S)Nc1sc2c(c1C#N)CCCCC2 | 4.8% | 1.1% | -17.1% | 19.2% | 12µM* | ?
CCOc1ccc(CNCc2c(C(=O)O)c(C)n(Cc3c(F)cccc3Cl)c2C)cc1OC | / | / | -14.5% | / | -9.0% | /
Cc1oc(-c2ccc(C(=O)Nc3ccccc3F)cc2)nc1COc1ccccc1 | / | / | / | / | 0.3% | /
CCOc1ccc(/C=C/C(=O)CCC(=O)O)cc1 | 0.708µM* | ? | / | ? | 1.07µM* | ?
O=C1NN(c2ccccc2)C(=O)/C1=C/c1ccc(-c2ccc(C(=O)O)cc2)o1 | 14.5% | -1.6% | / | 11.3% | 21.3µM* | 1.9%
O=C(CSc1nccn1Cc1ccccc1)Nc1nc2ccccc2s1 | / | / | / | / | 16.9µM* | /
CCOC(=O)c1csc(NC(=O)c2ccc(N3C(=O)CCC3=O)cc2)n1 | 0.1% | 0.2% | -0.8% | -0.4% | -9.9% | 9.3%
Cn1nccc1C(=O)Nc1sc2c(c1C#N)CCCC2 | 5.8% | 11.3% | / | 11.8% | ? | 19.6%
O=C(N/N=C/c1ccc(N2CCOCC2)cc1)c1ccncc1 | -7.3% | -0.2% | / | 1.7% | ? | 13.4%
CC(=O)Nc1ccc2c(c1)CCCC2 | 7.1% | 2.6% | / | 2.7% | -13.8% | ?
C[C@@H]1CN([C@@H](C)CO)C(=O)c2cc(NC(=O)Nc3ccc4c(c3)OCO4)ccc2O[C@H]1CN(C)S(=O)(=O)c1ccc(F)cc1 | / | -7.0% | / | / | / | 25.9µM*
Nc1ccc(-c2nc3ccc(N)cc3[nH]2)cc1 | ? | -8.5% | ? | ? | 15.1µM* | ?
CCn1cc(C(=O)NCc2ccccc2)c(=O)c2cc(S(=O)(=O)N3CCCCCC3)ccc21 | / | / | 3.2% | / | 2.3% | /
CC(C)(C)c1cc(C(F)(F)F)n2ncc(-c3ccccc3)c2n1 | 10.2% | -3.0% | -9.1% | -3.1% | 0.1% | -16.6%
CC1CCc2c(sc3nc(SCC(=O)O)n(-c4ccccc4)c(=O)c23)C1 (configuration not stated) | 2.5% | -1.4% | / | 12.7% | 21.3µM* | -4.5%

Source: PubChem BioAssay (National Center for Advancing Translational Sciences (NCATS))
